Shown are actives, neighbours in structure and some others; about 4.5% of the full set was active somewhere.
CSC inhib: blocks cancer stem cells | cancer stem cell-like cells viability, luminescence | 1.1% of 300,000 active | AID 2717 | inhibition, % at 7.5 µM; in the data active = inhibition above about 75%; tested in HMLE shEcad cells
Mdm2-MdmX inh: human Mdm2/MdmX binding inhibition | 3% of 330,000 active | inhibition, % at 8 µM | O15151+Q00987 | SaOS-2 split-luciferase Mdm2/MdmX complementation, luminescence | AID 485346;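 active = inhibition of at least 50% at 8 µM in the primary screen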
Target sequence (O15151 whole entry, looked up): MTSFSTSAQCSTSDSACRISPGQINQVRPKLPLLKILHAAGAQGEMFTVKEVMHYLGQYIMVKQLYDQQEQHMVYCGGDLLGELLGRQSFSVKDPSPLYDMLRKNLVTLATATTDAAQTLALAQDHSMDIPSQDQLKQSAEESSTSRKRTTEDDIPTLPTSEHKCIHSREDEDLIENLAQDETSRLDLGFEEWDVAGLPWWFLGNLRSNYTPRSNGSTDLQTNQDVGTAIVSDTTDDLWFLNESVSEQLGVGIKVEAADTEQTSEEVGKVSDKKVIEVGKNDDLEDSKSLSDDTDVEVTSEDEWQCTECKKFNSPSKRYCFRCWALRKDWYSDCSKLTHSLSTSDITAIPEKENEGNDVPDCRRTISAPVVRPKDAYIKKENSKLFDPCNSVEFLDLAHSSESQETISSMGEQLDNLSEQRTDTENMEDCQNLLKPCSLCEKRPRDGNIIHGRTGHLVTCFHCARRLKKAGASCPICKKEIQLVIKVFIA
Target sequence (Q00987 whole entry, looked up): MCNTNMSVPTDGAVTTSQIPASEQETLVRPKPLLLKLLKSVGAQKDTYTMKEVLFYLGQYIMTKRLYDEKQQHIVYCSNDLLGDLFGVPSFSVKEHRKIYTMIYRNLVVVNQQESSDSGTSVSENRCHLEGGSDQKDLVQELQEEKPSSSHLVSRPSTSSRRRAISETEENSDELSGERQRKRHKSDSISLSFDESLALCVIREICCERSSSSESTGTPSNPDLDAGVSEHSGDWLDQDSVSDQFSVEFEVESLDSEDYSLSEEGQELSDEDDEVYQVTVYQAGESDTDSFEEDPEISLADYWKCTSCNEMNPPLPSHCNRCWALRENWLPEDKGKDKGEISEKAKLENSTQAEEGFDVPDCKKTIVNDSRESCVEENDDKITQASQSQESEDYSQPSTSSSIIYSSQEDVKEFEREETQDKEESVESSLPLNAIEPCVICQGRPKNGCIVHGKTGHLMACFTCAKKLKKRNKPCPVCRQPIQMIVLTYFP
697 NFkB inh: inhibitors of the PMA/ionomycin-induced NF-kB reporter in 697 B cells. inhibition, % at 4 µM. 697 B-cell NF-kB luciferase reporter, 16 h. 0.33% of 330,000 active; in the data active = inhibition above about 35%
Beta apoptosis: beta cell apoptosis inhibition; 0.8% of 300,000 active; INS-1E cytokine-induced death, ATP luminescence, 48 h; percent of positive-control rescue, neutral wells zero; AID 435005; protection from apoptosis, % (concentration not given with the values);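 active = Every replicate reaches about 75%, or at least half do and their mean reaches it too, limit read from the data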;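 note: higher means more ATP so stronger rescue from cytokine killing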
Jurkat NFkB inh: inhibitors of the PMA/ionomycin-induced NF-kB reporter in Jurkat cells | PMA/ionomycin-induced NF-kB luciferase reporter, luminescence | inhibition, % at 4 µM | 0.53% of 330,000 active | AID 435003; in the data active = inhibition above about 50%
Gli-Sufu antag: Gli-Sufu pathway antagonism; Sufu-KO-LIGHT fibroblasts, Gli luciferase reporter luminescence; 0.74% of 340,000 active; AID 588413; inhibition, % at 5 µM;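 active = inhibition above about 55%, limit read from the data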
Mdm2 MdmX conf: confirmation of human Mdm2/MdmX interaction inhibitors; shares compounds with Mdm2-MdmX inh; 55% of 10,000 active; inhibition, % at 8 µM; Mdm2-MdmX binding, luminescent assay; in the data active = inhibition above about 40%
Full FLuc ctr: full-length luciferase inhibition in Mdm2/MdmX counter-screen. 77% of 6,200 active. AID 504607. inhibition, % at 8 µM. shares compounds with Mdm2-MdmX inh. SaOS-2 full-length luciferase counterscreen, luminescence;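 active = mean inhibition at 8 µM reaching about 37%, which flags the compound as non-specific, limit read from the data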;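 note: p53-null SaOS-2 cells with luciferase driven by a doxycycline-inducible promoter; compound on cells about two nights before reading with doxycycline added after day one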
Each line names hits and unclear results; the compound was inactive in the other large screens (follow-up assays come after a bar, where shown).

Cc1ccc(S(=O)(=O)c2nc(-c3ccccc3Cl)oc2N(C)C)cc1	Mdm2-MdmX inh 56 | Mdm2 MdmX conf 72 | Full FLuc ctr 73
O=C(CN1CCC(C(O)(c2ccccc2)c2ccccc2)CC1)Nc1cc(Cl)ccc1Cl	Mdm2-MdmX inh 54 | Mdm2 MdmX conf 45 | Full FLuc ctr 86
CCOC(=O)NN=C1c2ccccc2-c2ccccc21	none
CCOc1ccc(C(Nc2cccnc2)c2cc(Cl)c3cccnc3c2O)cc1 (stereo not given)	Mdm2-MdmX inh 64, Beta apoptosis 86 | Mdm2 MdmX conf 65 | Full FLuc ctr 43
CCc1ccc(NC(=O)C2=CC(c3cccs3)=NS(=O)(=O)N2C)cc1	Mdm2-MdmX inh 72 | Mdm2 MdmX conf 57 | Full FLuc ctr 44
N/C(Cc1ccc(Cl)cc1)=N\OC(=O)c1ccc2ccccc2c1	Mdm2-MdmX inh 99 | Mdm2 MdmX conf inactive
COc1ccc(/C=C/C(=O)NC(=S)Nc2cc3oc4ccccc4c3cc2OC)cc1	Mdm2-MdmX inh 90.0 | Mdm2 MdmX conf inactive
CCCCCOc1ccc(CN2CCOCC2)cc1Cl	none
Clc1ccc2ncc(-c3nnnn3-c3ccccc3)c(-c3ccccc3)c2c1	Mdm2-MdmX inh 56.0 | Mdm2 MdmX conf inactive | Full FLuc ctr 43.1
C=C1[C@@H](O)[C@@H]2O[C@]3(CC[C@H](/C=C/[C@@H](C)[C@@H]4CC(C)=CC5(O[C@H](C[C@@](C)(O)C(=O)OC)CC[C@H]5O)O4)O3)CC[C@H]2O[C@@H]1[C@@H](O)C[C@H](C)[C@H]1OC2(CCCCO2)CC[C@H]1C (stereo not given in full)	CSC inhib 77, Mdm2-MdmX inh 100, Beta apoptosis 108, Gli-Sufu antag 90 | Mdm2 MdmX conf 100 | Full FLuc ctr inactive
CCOC(=O)c1cccc2c1-c1ccccc1/C2=N/O	Mdm2-MdmX inh 76 | Mdm2 MdmX conf 57 | Full FLuc ctr inactive
CC(C)(C)c1ccc(C(=O)NCC(=O)N/N=C/c2cccnc2)cc1	none
CS(=O)(=O)c1nc(-c2ccccc2)cc(-c2ccccc2)c1C#N	Mdm2-MdmX inh 100 | Mdm2 MdmX conf inactive
CCOC(=O)C1=C(CCl)NC(=O)NC1c1ccc2c(c1)OCO2 (stereo not given)	Mdm2-MdmX inh 59 | Mdm2 MdmX conf inactive
N#Cc1c(NCCN)nc(-c2ccccc2)c2c1CCCC2	Mdm2-MdmX inh 58 | Mdm2 MdmX conf inactive
O=C(Cc1sc(-c2ccccc2)nc1-c1ccccc1)Nc1ccc(Cl)cc1	Mdm2-MdmX inh 58.8 | Mdm2 MdmX conf inactive
Cc1ccc(S(=O)(=O)Nc2ccc3nc(C)sc3c2)cc1	none
Cc1ccc(NC(=O)c2cc(S(=O)(=O)N3CCc4ccccc43)cn2C)cc1C	Mdm2-MdmX inh 55 | Mdm2 MdmX conf inactive
C=C(C)COc1ccc(-c2nc(N)ncc2-c2ccc(OC)c(OC)c2)c(O)c1	none
COc1ccc([N+](=O)[O-])cc1N(CC(=O)N1CCN(Cc2ccccc2)CC1)S(C)(=O)=O	none
Cc1ccc(-c2cc(-c3ccccc3)c(C#N)c(Br)n2)cc1	Mdm2-MdmX inh 72 | Mdm2 MdmX conf inactive
Cc1cccc(C)c1NC1=NC(=S)N(c2ccccc2)C12CCOC(C)(C)C2 (stereo not given)	none
O=C(NCCCNC(=O)c1ccccc1F)c1ccco1	none (no result: Beta apoptosis)
O=C(COc1ccc2ccc(=O)oc2c1)NCCCn1ccnc1	none
COc1ccc(C(=O)OC(C)CN2CCOCC2)cc1 (stereo not given)	none
Cc1nc(NC(=O)c2cccnc2Cl)sc1C	none
Cc1ccc(OCCCC(=O)NNC(=O)c2ccccn2)cc1	Mdm2-MdmX inh 52 | Mdm2 MdmX conf 44 | Full FLuc ctr 45
NC(=S)N/N=C/c1ccccc1OCc1cccc(Cl)c1	Mdm2-MdmX inh 52 | Mdm2 MdmX conf inactive
O=C1C=C(c2ccc(OC(F)(F)F)cc2)C[C@@H](c2ccc(Cl)cc2)C1	none
COC(=O)c1c(C)[nH]c(C(=O)CSc2ncnc3sc(-c4ccccc4)cc23)c1C	Mdm2-MdmX inh 66.8 | Mdm2 MdmX conf inactive
CC(C)CC(=O)N1CCN(c2ccc(NC(=O)c3ccco3)cc2)CC1	none
